Screens deposited in PubChem by National Center for Advancing Translational Sciences (NCATS).
TRPML1 ag: agonists of human TRPML1 channel; AID 624414; TRPML1-expressing cells, Ca2+ dye fluorescence, FDSS; 410,000 tested, 0.12% active; activation, % (test concentration not listed); in the data active = activation above about 50%; inconclusive = mostly about 30% to 49%; also: 0% is about no effect
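In this qHTS format, compounds were pin-transferred onto Ca8-dye-loaded TRPML1-DL cells induced with Tet overnight, and intracellular Ca2+ fluorescence was recorded kinetically for 110 s after a 10 s baseline. A subsequent 4uM final 54-4 (EC80) addition followed by a second 110 s read served as the antagonist phase.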
TSG101-PTAP inh: blocks PTAP/TSG101 interaction to inhibit HIV-1 budding. Q99816. Fluorescence polarization, FITC-PTAP peptide / Tsg101 binding. Potency, µM (series often up to 115 µM), without a hit: top-dose activity change, negative = inhibition, hits mostly inhibitors. 340,000 tested, under 10 active; active = well fitted inhibition curve with a large enough effect in the main read-out, with a control signal flat, not every such curve was filed as active; inconclusive = small, poorly fitted or top-dose-only effect, or effect the other way, or a change in a side signal; inactive = no such curve, though single readings can be large or run the other way; also: potency is read from the fitted curve at half-maximal effect; % of control where 0% means no effect
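Tsg101 binding domain (10 uM final) was mixed with compound and a FITC-labeled PTAP peptide (50 nM final) in HEPES pH 7.5 buffer with NaCl, Tween 20, EDTA and TCEP; fluorescence polarization was read after 20 min at r.t.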
TRPML1 blocker: inhibitors of human TRPML1 channel. TRPML1-inducible cells, Ca2+ dye fluorescence, FDSS; hits give low values; inhibition of EC80 agonist-evoked calcium signal. activity change, negative = inhibition, % (test concentration not listed). 390,000 tested, 0.02% active. AID 624415; in the data active = activity change below about -50%; inconclusive = between about -30% and that limit;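 also: stimulus is agonist 54-4 at its EC80 concentration; % is scaled to controls: 0 for no effect and ±100 for the full control effect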
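Tet-induced TRPML1-DL cells loaded with Ca8 no-wash calcium dye were read kinetically on FDSS. Compound addition was followed by EC80 agonist 54-4 (4 uM final); inhibition was read over 110 s.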
PKM2 act: PKM2 (human) enzyme activation; purified PKM2, Kinase-Glo ATP luminescence, activation; response scale: 0% is enzyme alone, no compound; Potency, µM (highest dose often 57.5 µM), without a hit: top-dose activation, usual class: activators; 260,000 tested, 0.34% active; P14618; also: potency is read from the fitted curve at half-maximal effect; % is scaled to controls: 0 for no effect and ±100 for the full control effect; nearly all actives have a fitted effect of over 55% in size
Target sequence (P14618 whole entry, looked up): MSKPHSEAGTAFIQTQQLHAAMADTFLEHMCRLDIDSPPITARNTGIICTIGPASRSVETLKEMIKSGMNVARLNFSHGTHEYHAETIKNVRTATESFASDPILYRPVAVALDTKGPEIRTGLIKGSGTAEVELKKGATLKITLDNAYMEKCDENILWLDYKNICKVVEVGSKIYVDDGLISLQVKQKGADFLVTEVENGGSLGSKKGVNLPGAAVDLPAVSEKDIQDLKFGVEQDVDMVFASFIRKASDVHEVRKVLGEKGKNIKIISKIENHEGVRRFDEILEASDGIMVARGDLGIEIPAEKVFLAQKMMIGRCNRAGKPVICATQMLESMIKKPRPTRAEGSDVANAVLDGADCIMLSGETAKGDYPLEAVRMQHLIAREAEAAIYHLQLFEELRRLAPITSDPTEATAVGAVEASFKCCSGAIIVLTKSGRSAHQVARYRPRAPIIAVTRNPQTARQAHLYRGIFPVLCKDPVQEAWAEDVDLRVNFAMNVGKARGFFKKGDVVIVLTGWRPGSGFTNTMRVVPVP
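Purified hPK-M2 (>95%) run at intermediate activity with 0.1 mM ADP and 0.5 mM PEP in 50 mM imidazole pH 7.2, KCl, MgCl2; 1 h room temperature. ATP formed read by Kinase-Glo luminescence; normalized to uninhibited and no-enzyme controls.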
IL2 activator: activates IL-2 in a cell-based reporter assay; IL-2 activation reporter assay, cell-based qHTS; stimulated with anti-CD3/CD4/CD28 beads; in transgenic mouse T cells; activation, % (series mostly up to about 46 µM); 360,000 tested, 0.065% active; in the data active = activation above about 50%; inconclusive = mostly about 30% to 49%; also: 0% is about no effect
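EGFP and DsRed fluorescence is measured by plate cytometry in unstimulated transgenic mouse T cells exposed to compound for 60 minutes, then stimulated 18 hours at 37 degrees C with anti-CD3/anti-CD4 beads plus anti-CD28.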
BRCA1 expr act: activators of BRCA1 expression. 380,000 tested, 1.1% active. MCF7-BRCA1-FFLuc reporter, luminescence, 48 h; response scale: scaled: vehicle 0%, 10 µM genistein 100%. Potency, µM (top dose mostly 46.1 µM), without a hit: top-dose activation, usual class: activators; also: potency is read from the fitted curve at half-maximal effect; nearly all actives have a fitted effect of over 80% in size
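Reporter cells (MCF7, BRCA1 promoter-firefly luciferase) received library compounds across a concentration series for 48 h. End-point luminescence was measured and concentration-effect curves derived after normalization.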
An asterisk follows results filed as active; ? = inconclusive; · = no result shown. Compounds with a hit are over-represented: about 1.3% of the library has one in this group of screens. Unless noted, calls follow the shape of the dose curve; as a rule, active = well fitted activation curve with a large enough effect; inconclusive = small, poorly fitted or top-dose-only effect; inactive = no such curve, though single readings can be large or run the other way.

SMILES	TRPML1 ag	TSG101-PTAP inh	TRPML1 blocker	PKM2 act	IL2 activator	BRCA1 expr act
CCN(CC)c1ccc(NC(=O)C2=CC=CN3CCS(=O)(=O)N=C23)cc1	-1	-3%	6	·	7	39%
Clc1ccc(OCc2noc(-c3ccsc3)n2)c(Cl)c1	0	-9%	-6	-5%	0	3.5µM*
CCn1c(C(=O)N2CCC(C(=O)N3CCN(c4ccc(OC)cc4)CC3)CC2)cc2sccc21	0	·	-9	·	·	·
Nc1ccccc1SCc1cn2ccccc2n1	0	-4%	35	3%	0	?
COc1cc2cc3c(N)c(C(=O)NCc4ccco4)sc3nc2cc1OC	0	-3%	2	6%	0	?
Nc1c(C(=O)Nc2ccccc2)sc2nc(-c3cccnc3)ccc12	·	·	·	11µM*	·	·
Clc1ccc(OCCSc2ncccn2)cc1	0	-5%	6	-3%	-4	11µM*
CCCCn1nnnc1C(c1cc2ccccc2o1)N1CCN(c2c(C)cccc2C)CC1 (stereo not given)	1	·	·	·	0	-18%
CCN1C(=NCC(C)C)N[C@@H](c2ccccc2)[C@H](C(=O)OC)[C@H]1C	·	·	·	1%	·	·
CC(=O)Nc1nnc(COc2ccc(Cl)cc2)s1	-1	-2%	6	-1%	-1	4.5µM*
Cc1ccc2oc(C(=O)Nc3ccc(S(=O)(=O)Nc4onc(C)c4C)cc3)c(C)c2c1	0	-3%	33	0%	4	11µM*
Cc1ccc(C(=O)Cc2ccccc2)cc1	2	-1%	-15	·	1	47%
COC(=O)c1ccc(C)cc1C1CN=NC12Cc1cc(C)ccc1C2=O (stereo not given)	95*	-5%	-22	·	-1	-56%
Cc1cc2nnc(SCc3ccc4c(c3)OCO4)n2c2ccccc12	1	1%	34	·	1	-25%
Cc1cnc(NC(=O)c2sc(Nc3ccccc3)nc2N)o1	1	-3%	5	-6%	-1	13µM*
COc1ccc(S(=O)(=O)n2ccnc2)cc1C(C)(C)C	-1	·	12	·	·	-3%
CCN(CC)c1ccc2cc(-c3nc4ccccc4[nH]3)c(=O)oc2c1	97*	?	?	3%	14	24%
C/C=C\C=C/C(=O)Nc1cccc(C2=NOC3(C2)C[C@@H](C(N)=O)N(C(=O)/C=C/CC)C3)c1 (stereo not given in full)	-1	1%	25	?	1	0%
CC(=O)Nc1cccc(-c2ccnc3c2CC(C(=O)NCc2ccc(N(C)C)cc2)O3)c1 (stereo not given)	0	·	-27	·	0	1%
O=C(CSc1ccccc1)NC1CCCCCCC1	0	-7%	4	2%	-5	10µM*
Cc1cc(C(=O)CSc2nnc(N)s2)c(C)n1C1CC1	1	0%	4	·	4	7.9µM*
CN1CCN(C2=CC3=CC(=C(C#N)C#N)CCC3CC2)CC1 (stereo not given)	140*	?	-71*	-21%	20	-31%
Cc1cccc(Nc2ncc3c(n2)CC(c2ccco2)CC3=O)c1 (stereo not given)	1	-1%	0	9%	-1	60%
CCCC(=O)Nc1ccc(C(=O)COC(=O)C2CC2C)cc1 (stereo not given)	0	-12%	8	·	2	11µM*
COc1ccc(Oc2cnc3ccccc3n2)cc1	0	0%	-2	-5%	0	11µM*
Cc1cccc(C(=O)NC(=S)NNC(=O)c2ccccc2Cl)c1	68*	1%	18	1%	4	-50%
COc1cc2c(NC3CCN(C)CC3)nc(N3CCCN(C)CC3)nc2cc1OCc1ccccc1	-1	·	·	·	·	-59%
CC1CCc2c(sc(NC(=O)c3cccs3)c2C(=O)O)C1 (stereo not given)	3	-6%	17	·	-2	59%
